# Sampled rows, rich in hits. Any-hit rate of the full collection: about 5.7%.
# PI4K2A inh: inhibitors of human PI4K2A; AID 1346378; purified PI4K2A, ADP-Glo luminescence, 1 h; active compounds read low; 420,000 compounds, 0.13% hits; activity change, negative = inhibition, % at 76.9 µM; in the data active = activity change below about -50%; inconclusive = mostly about -30% to -49%;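 also: -100% = wells without enzyme as full effect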
# Target sequence (Q9BTU6 whole entry, looked up): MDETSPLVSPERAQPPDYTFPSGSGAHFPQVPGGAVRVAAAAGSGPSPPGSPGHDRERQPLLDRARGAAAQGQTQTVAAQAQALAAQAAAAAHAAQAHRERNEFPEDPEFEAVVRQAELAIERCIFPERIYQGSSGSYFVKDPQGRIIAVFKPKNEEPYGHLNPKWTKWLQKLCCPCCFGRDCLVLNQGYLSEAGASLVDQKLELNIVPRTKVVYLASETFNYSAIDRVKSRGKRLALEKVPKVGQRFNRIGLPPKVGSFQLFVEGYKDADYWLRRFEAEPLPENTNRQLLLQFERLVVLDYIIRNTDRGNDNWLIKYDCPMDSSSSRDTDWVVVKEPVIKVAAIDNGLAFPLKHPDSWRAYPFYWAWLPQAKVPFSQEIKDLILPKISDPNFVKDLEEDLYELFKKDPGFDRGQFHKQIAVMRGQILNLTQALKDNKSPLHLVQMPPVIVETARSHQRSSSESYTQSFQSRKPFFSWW
#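 ADP-Glo luminescence measured ADP generated by PI4K2A enzyme (4 ug/mL before mixing) with 1.2 mM PI substrate (pre-mix) and 300 microM ATP (pre-mix). Tris pH7.5 buffer with MgCl2, Triton X-100; 1 h reaction at ambient temperature.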
# Giardia kill: Giardia lamblia killing. 340,000 compounds, 0.15% hits. activity change, % at 7.66 µM, hits read low. Giardia lamblia trophozoite viability. AID 540267; in the data active = activity change below about -80%; inconclusive = between about -30% and that limit;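 also: parasites exposed to compound for two days anaerobically before the ATP read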
#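 Giardia trophozoites, 100 cells per well, were exposed to compounds for 48 hrs at 37 deg C under anaerobic conditions; viability was then read as ATP content by bioluminescence after 15-30 min at room temperature.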
# Nrf2 inh: blocks Nrf2 signaling; Potency, µM (titrated, usually from 46 µM), for inactives: at the highest dose activity change, negative = inhibition, usual class: inhibitors; AID 504444; A549 ARE-Fluc reporter, luciferase luminescence, 18-24 h; 360,000 compounds, 2.1% hits; also: potency is read from the fitted curve at half-maximal effect; nearly all actives have a fitted effect of over 60% in size
#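 Nrf2 function is reported as luminescence of an ARE-controlled luciferase in A549 cells. Compounds were tested at several concentrations, and a CellTiter-Fluor read on the same wells flagged cytotoxicity.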
# A549 viability: counter-screen for Nrf2 inhibitors: cytotoxicity in A549 cells. A549 ARE-Fluc cells, CellTiter-Fluor viability, 18-24 h. Potency, µM (highest dose often 46 µM), for inactives: at the highest dose activity change, negative = cytotoxicity, actives largely listed as inhibitors. 390,000 compounds, 0.16% hits; also: potency is read from the fitted curve at half-maximal effect
#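 Cytotoxicity counterscreen: CellTiter-Fluor fluorescence was measured in A549 ARE_Fluc cells after 18-24 h of compound exposure in a concentration series. The subsequent BugLite luminescent read reports ARE-luciferase activity.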
# KB-3-1 cytotox: KB-3-1 parental cell cytotoxicity. KB-3-1 viability, CellTiter-Glo ATP luminescence, 72 h. Potency, µM (titrated, usually from 46.1 µM), hits mostly cytotoxic. 400,000 compounds, 1.4% hits. AID 1347075; also: potency is read from the fitted curve at half-maximal effect; nearly all actives have a fitted effect of over 60% in size
#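 Cytotoxicity measured as CellTiter-Glo luminescence after 72 h at 37 C. Compound titrations were pinned onto drug-naive KB-3-1 parental adenocarcinoma cells grown in DMEM with 10% FBS, and normalized data fitted to concentration-response curves.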
# KB-V1 cytotox: kills drug-selected multidrug resistant KB-V1 cells | KB-V1 MDR cells viability, CellTiter-Glo, 72 h | Potency, µM (doses to about 46.1 µM), most hits filed as cytotoxic | 400,000 compounds, 3.4% hits; also: potency is read from the fitted curve at half-maximal effect; nearly all actives have a fitted effect of over 60% in size
#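 Cells of the MDR subline KB-V1 are plated, dosed with compound at multiple concentrations, and incubated 72 h at 37 degrees C; CellTiter-Glo is then added and luminescence read after 10 min.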
# Active calls of the source: *; i = inactive; ? = inconclusive; . = not tested or not shown; ! = a repeat was not active; [ ] = another dose, or the depositor's remark. Unless noted, calls follow the shape of the dose curve; as a rule, active = well fitted curve in the direction sought with a large enough effect; inconclusive = small, poorly fitted or top-dose-only effect, or another doubt; inactive = no such curve, though single readings can be large; an effect the other way counts as inactive or inconclusive. Unless noted, % is scaled to controls: 0 for no effect and ±100 for the full control effect.
SMILES,PI4K2A inh,Giardia kill,Nrf2 inh,A549 viability,KB-3-1 cytotox,KB-V1 cytotox
Cc1ccccc1Cn1nc(C)c(NC(=O)c2cc3nc(-c4ccco4)cc(C(F)(F)F)n3n2)c1C,-7.7,-2.2,20.6µM*,-10.3%,?,?
N#CC1=C(C2CC2)CC(c2ccccc2)C(C#N)=C1N (stereo not drawn),3.0,-13.5,-14.4%,-6.1%,i,23.1µM*
COCCN(CC(=O)NC1CCCCC1)C(=O)/C=C/C(=O)c1ccc(OC)cc1O,3.3,1.4,?,?,18.4µM*,?
CCN(CC)S(=O)(=O)c1cccc(S(=O)(=O)c2cccc(S(=O)(=O)N(CC)CC)c2)c1,5.3,4.3,9.2µM*,1.0%,?,i
FC(F)(F)c1ccc(N2CCN(c3cc(-c4ccccc4)nc4ncnn34)CC2)nc1,2.1,23.3,14.6µM*,?,i,?
COc1cc(C(=O)N2CC(=O)Nc3ccccc32)cc(OC)c1OC,7.7,.,.,.,?,?
CCCCNc1c(-c2ccc(OC)c(SC(C)CC)c2)nc2ccc(C)cn12 (stereo not drawn),-2.5,-13.5,?,?,?,18.4µM*!
CCc1cccc(NC(=O)CN(C)S(=O)(=O)c2ccc3c(c2)CCCN3C(C)=O)c1,3.8,.,.,-4.2%,i,i
CCC1CCCCN1C(=O)c1cc(COc2ccc(-n3cncn3)cc2)on1 (stereo not drawn),-1.2,26.7,?,-5.3%,18.4µM*,13µM*
O=C(COc1ccc(C(=O)c2ccccc2)cc1)Nc1cccnc1,1.5,-2.7,23.1µM*,?,?,?
Cc1ccc2c(CN3CCN(S(=O)(=O)c4ccccc4C(F)(F)F)CC3)cc(=O)oc2c1C,-2.0,18.1,5.17µM*,2.2%,?,i
CCc1c2c(nc3ccc(OC)cc13)-c1nc3ccccc3c(=O)n1C2,.,-9.3,?,1.3%,.,.
Cc1ccn2c(Nc3ccccc3)c(-c3ccccn3)nc2c1,-3.2,-13.0,25.9µM*,?,?,?
CN(C(=O)c1coc(=O)c2ccccc12)c1ccc(Br)cc1,-4.7,5.5,4.9%,3.9%,i,i
FC(F)Oc1ccc(NC(=S)NC23CC4CC(CC(C4)C2)C3)cc1,0.8,9.0,?,-9.5%,23.1µM*,16.4µM*
O=C1NC(c2ccccc2)(c2ccccc2)C(=O)N1COP(=O)(O)O,2.5,.,.,.,.,.
C[C@@]12C(=O)OC(=O)[C@]1(C)C1CCC2O1,-3.8,-94.1*,?,?,?,5.8µM*
COc1nc(C#N)nc(N2CCCCC2)n1,.,-0.6,-26.6%,-1.3%,?,i
COc1ccc(-c2nc3ccccc3o2)cc1NC(=O)COc1c(C)cc(Cl)cc1Cl,-4.8,.,6.9%,3.1%,?,i
O=C(c1ccco1)N(Cc1ccc(Cl)cc1)C1CCS(=O)(=O)C1 (stereo not drawn),-2.3,8.5,25.9µM*,-1.3%,i,?
COc1ccc(NS(=O)(=O)c2cc(NC(=O)c3ccc(=O)[nH]c3)ccc2C)cc1,4.7,?,0.1%,?,i,?
O=C(c1ccncc1)N(Cc1cc2ccccc2[nH]c1=O)C1CCCCC1,-1.0,-4.7,1.8%,-11.7%,9.2µM*,?
CCN(CC)C(=O)c1ccc(S(=O)(=O)N2CCC(c3nc4ccccc4s3)CC2)cc1,-3.2,-10.0,?,-13.9%,20.6µM*,7.31µM*
CCc1ccc(OCC(=O)NCC(c2ccc(OC)cc2)N2CCOCC2)cc1 (stereo not drawn),0.1,.,3.1%,0.2%,.,.
COc1ccc(CCn2c(C)cc(C(=O)CN3C(=O)C(=O)N(Cc4ccco4)C3=O)c2C)cc1,-11.2,-14.6,-28.4%,-14.3%,5.8µM*,i
SMILES,PI4K2A inh,Giardia kill,Nrf2 inh,A549 viability,KB-3-1 cytotox,KB-V1 cytotox
Cc1ccc(-n2c(SCC(=O)c3ccc(F)cc3)nnc2-c2cccnc2)cc1,5.5,.,.,.,.,.
CC1CCN(C(=O)C2CCN(C(=O)c3cc4sccc4n3Cc3ccc(F)cc3)CC2)CC1,-2.0,46.0,-51.4%,2.0%[1.84 µM],i,i
COC(=O)[C@H](CC(C)C)NS(=O)(=O)NC(=O)OC(C)(C)C,.,.,.,.,i,i
S=C(NN=C(c1ccccc1)c1ccccn1)N(Cc1ccccn1)Cc1ccccn1,-26.8,-4.9,?,11.6µM*,?,i
Oc1ccc(Cl)cc1N=Nc1ccccc1,-0.9,7.9,3.3%,-4.1%,i,i
CCOc1ccc(CCNc2nc3c(c(=O)n(C)c(=O)n3C)n2CC)cc1OCC,-0.1,-7.4,?,-8.1%,14.6µM*,?
CC(=O)Oc1ccccc1Cn1c(C)c(C(=O)N(C)Cc2ccc(F)cc2)sc1=O,2.4,.,.,.,?,18.4µM*
CCCN(CCC)C(=O)c1nn(C)c2c1CSc1ccc(C)cc1-2,2.7,.,.,-0.8%,i,i
Cc1ccccc1C(=O)Nc1c(C)nc2ccccn2c1=O,-12.3,.,.,16.8%,.,.
COc1cc(OC)cc(C(=O)N[C@H](C(=O)Nc2nc(-c3ccc(OC)c(OC)c3)cs2)C(C)C)c1,1.4,8.9,7.31µM*,-2.7%,?,?
Cc1ccc(-c2cnc(SCC(=O)N3CCCc4ccccc43)n2C)cc1,1.9,17.0,?,-7.1%,i,i
CC1=C(C(=O)Nc2ccccc2F)C(c2ccsc2)C2=C(CC(C)(C)CC2=O)N1 (stereo not drawn),-1.4,?,-2.9%,-18.1%,?,i
O=C(Nc1cccc(C(F)(F)F)c1)C1CCCN(c2ncccn2)C1 (stereo not drawn),7.4,20.1,1.1%,1.1%,i,16.4µM*
OC(CNC1CCCC1)COc1ccc(-c2ccccc2)cc1 (stereo not drawn),4.5,-25.4,10.2%,?,20.6µM*,?
COc1ccc(N2CCN(C(=O)COC(=O)c3cccc(S(=O)(=O)Nc4cccc(C)c4)c3)CC2)cc1,-3.5,-8.5,25.9µM*,-5.2%,?,i
CC(C)Oc1ccc(CNS(=O)(=O)c2ccc(-c3cc(C(F)(F)F)on3)s2)cc1,-0.2,.,?,20.3%,.,.
COc1ccc(CCCc2nnc(SCC(=O)Nc3ccc(Cl)cc3)o2)cc1,1.6,.,20.6µM*,0.0%,i,i
CC(C)(C)c1ccc(OCc2nc3ccccc3n2CCOc2ccccc2)cc1,0.3,.,19.4%,10.2%,i,i
CC(C)Cc1nc2oc3c(NCCCN4CCOCC4)ncnc3c2c2c1CCC2,3.7,4.0,.,-5.9%,?,i

# Screening results deposited in PubChem by National Center for Advancing Translational Sciences (NCATS).
